Experimental data taken from the supplement of paper PMC6089552.
“And” between values parts separate entries of the source, which are not always exact repeats. Identical values can stand only once. About 300 (9.4%) of roughly 3,200 compounds showed activity. For the sample, actives were picked, then their nearest neighbours and some compounds at random.

Test system: A673/TR/shEF
Test: cell viability (LOESS-normalised, relative to median of negative controls) (log2 ratio); higher = more viable cells (less compound effect), active = hit call of the paper (over 3 MAD below the median)
Conditions: treatment time: 72 h
Outline: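 A673/TR/shEF Ewing sarcoma cells (1,500 per well, 384-well plates) were grown with or without doxycycline to induce EWS-FLI1 shRNA knockdown, starting 24 h before compounds. Library compounds at two or more concentrations, with DMSO controls, were added for three days. Cell viability was read by CellTiter-Glo luminescence on an Envision reader, then LOESS-corrected per plate, divided by the median of negative controls and log2-transformed. Hits were wells at least three median absolute deviations from the median of all screened wells.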

[1] = 0.25 µM, library screen: screen1, EWS-FLI1 expression: high (no doxycycline)
[2] = 0.25 µM, library screen: screen1, EWS-FLI1 expression: low (doxycycline-induced shRNA knockdown)
[3] = 2.5 µM, library screen: screen1, EWS-FLI1 expression: high (no doxycycline)
[4] = 2.5 µM, library screen: screen1, EWS-FLI1 expression: low (doxycycline-induced shRNA knockdown)
[5] = 0.25 µM, library screen: screen2, EWS-FLI1 expression: high (no doxycycline)
[6] = 0.25 µM, library screen: screen2, EWS-FLI1 expression: low (doxycycline-induced shRNA knockdown)
[7] = 2.5 µM, library screen: screen2, EWS-FLI1 expression: high (no doxycycline)
[8] = 2.5 µM, library screen: screen2, EWS-FLI1 expression: low (doxycycline-induced shRNA knockdown)
[9] = 0.025 µM, library screen: screen1, EWS-FLI1 expression: high (no doxycycline)
[10] = 0.025 µM, library screen: screen1, EWS-FLI1 expression: low (doxycycline-induced shRNA knockdown)
[11] = 25 µM, library screen: screen1, EWS-FLI1 expression: high (no doxycycline)
[12] = 25 µM, library screen: screen1, EWS-FLI1 expression: low (doxycycline-induced shRNA knockdown)
[13] = 0.103 µM, library screen: screen3, EWS-FLI1 expression: high (no doxycycline)
[14] = 0.103 µM, library screen: screen3, EWS-FLI1 expression: low (doxycycline-induced shRNA knockdown)
[15] = 0.308 µM, library screen: screen3, EWS-FLI1 expression: high (no doxycycline)
[16] = 0.308 µM, library screen: screen3, EWS-FLI1 expression: low (doxycycline-induced shRNA knockdown)
[17] = 0.926 µM, library screen: screen3, EWS-FLI1 expression: high (no doxycycline)
[18] = 0.926 µM, library screen: screen3, EWS-FLI1 expression: low (doxycycline-induced shRNA knockdown)
[19] = 2.8 µM, library screen: screen3, EWS-FLI1 expression: high (no doxycycline)
[20] = 2.8 µM, library screen: screen3, EWS-FLI1 expression: low (doxycycline-induced shRNA knockdown)
[21] = 8.3 µM, library screen: screen3, EWS-FLI1 expression: high (no doxycycline)
[22] = 8.3 µM, library screen: screen3, EWS-FLI1 expression: low (doxycycline-induced shRNA knockdown)
[23] = 25 µM, library screen: screen3, EWS-FLI1 expression: high (no doxycycline)
[24] = 25 µM, library screen: screen3, EWS-FLI1 expression: low (doxycycline-induced shRNA knockdown)

Measured: cell viability (log2)

CC1(C)C(=O)C=C[C@]2(C)C3CC[C@@]4(C)[C@H](c5ccoc5)OC(=O)[C@H]5O[C@]54[C@]3(C)C(=O)C[C@@H]12 (some centres undefined)
inactive: [1] 0.0539 | [2] 0.0813 | [3] 0.0765 | [4] 0.119

Cc1cc(=O)oc2cc(O)c(O)cc12
inactive: [1] -0.0238 | [2] 0.0536 | [3] 0.00784 | [4] 0.0751

Cc1cc(=O)oc2c(O)c(O)ccc12
active: [1] -0.0965
inactive: [2] -0.0218 | [3] 0.0459 | [4] 0.107

Cc1cc(=O)oc2cc(O)ccc12
inactive: [1] 0.129 | [2] 0.0733 | [3] 0.103 | [4] -0.0344

N#CC1=C(N)Oc2cc(N)ccc2C1c1ccc(OCc2ccccc2)cc1 (centres undefined)
inactive: [1] 0.04 | [2] 0.0479 | [3] 0.099 | [4] 0.204

CC(C)C[C@H](N)CSSC[C@@H](N)CC(C)C
inactive: [5] 0.107 | [6] 0.1 | [7] 0.104 | [8] 0.0902

CCCCOCCOC(=O)CCCOc1ccc(Cl)cc1Cl
inactive: [1] 0.0256 | [2] 0.038 | [3] 0.0946 | [4] 0.127

Cn1cc(C2=C(c3cn(CCCSC(=N)N)c4ccccc34)C(=O)NC2=O)c2ccccc21
active: [3] -1.27 | [4] -0.615 | [11] -4.25 | [12] -2.05
inactive: [9] 0.0502 | [10] 0.0613 | [1] -0.0731 | [2] 0.0259

Cn1cc(C2=C(c3ccc(Cl)cc3Cl)C(=O)NC2=O)c2ccccc21
inactive: [13] 0.039 | [14] 0.0193 | [15] 0.0253 | [16] 0.0244 | [17] 0.0632 | [18] 0.00111 | [19] 0.0516 | [20] -0.00589 | [21] 0.0741 | [22] 0.0603 | [23] 0.04 | [24] 0.0754

CN(C)CCCn1cc(C2=C(c3c[nH]c4ccccc34)C(=O)NC2=O)c2ccccc21
inactive: [9] 0.176 | [10] 0.147 | [1] 0.197 | [2] 0.193 | [12] 0.0609
active: [3] -0.136 | [11] -0.422
0.291: [4]

O=C(Nc1c(-c2ccccc2)nc2ccc(Cl)cn12)c1ccc(F)cc1
inactive: [1] 0.0947 | [2] 0.0794 | [3] 0.184 | [4] -0.0685

NCC1OC(OC2C(N)CC(N)C(OC3OC(CO)C(O)C(N)C3O)C2O)C(O)C(O)C1O (centres undefined)
inactive: [1] 0.121 | [2] -0.0254 | [3] 0.206 | [4] 0.0929

COC(=O)c1c(C)c2c(c(C)c1OC(C)=O)OC(=O)c1c(C)c(Cl)c(O)c(Cl)c1O2
inactive: [1] 0.0664 | [2] 0.0141 | [3] 0.0918 | [4] 0.03

C[C@@H]1[C@H]2[C@H](O[C@@H]3O[C@H](CO)[C@@H](O)[C@H](O)[C@H]3O)OC=C(C(=O)O)[C@H]2C[C@@H]1O
inactive: [1] 0.0698 | [2] 0.0626 | [3] 0.106 | [4] -0.0365

COc1cc(O)c(C)c(O)c1
inactive: [1] 0.0455 | [2] 0.156 | [3] 0.0996 | [4] 0.176

COCc1cc(O)c(O)c(O)c1-c1c(COC)cc(O)c(O)c1O
inactive: [9] 0.13 | [10] 0.0379 | [1] 0.161 | [2] -0.00717 | [3] -0.00977 | [4] 0.159
active: [11] -4.25 | [12] -2.42

COc1c(O)cc(O)cc1O
inactive: [1] 0.0746 | [2] 0.0275 | [3] 0.127 | [4] 0.0739

CC(=O)c1c(C(C)=O)c(C)n(-c2cc(C)cc(C)c2)c1C
inactive: [1] 0.0993 | [2] 0.13 | [3] 0.0722 | [4] 0.0963

CC(C)N1C(=O)C(=Cc2ccc(F)cc2)SC1=S
inactive: [1] 0.0751 | [2] 0.059 | [3] 0.129 | [4] -0.0496

c1cc(CN2CCCNCCNCCCNCC2)ccc1CN1CCCNCCNCCCNCC1
inactive: [13] 0.00595 | [14] 0.0496 | [15] 0.0705 | [16] 0.00482 | [17] 0.086 | [18] 0.0433 | [19] 0.0246 | [20] 0.0244 | [21] 0.0572 | [22] 0.0352 | [23] 0.0828 | [24] 0.0617

CC1CNCCN1S(=O)(=O)c1cccc2cnccc12 (centres undefined)
active: [11] -0.155
inactive: [10] 0.0557 | [2] 0.0236 | [5] 0.145 and 0.204 | [6] 0.0425 and 0.187 | [3] -0.0561 | [4] 0.0655 | [7] 0.0837 and 0.258 | [8] 0.0573 and 0.209 | [12] 0.112
0.354: [9]
0.301: [1]

O=S(=O)(c1cccc2c(I)cccc12)N1CCCNCC1
inactive: [9] 0.188 | [10] -0.167 | [1] 0.201 | [2] -0.255 | [5] 0.178 | [6] 0.133 | [4] -0.111 | [7] 0.0746 | [8] 0.0593
active: [3] -0.248 | [11] -0.335 | [12] -0.197

O=S(=O)(c1cccc2cnccc12)N1CCNCC1
inactive: [5] 0.166 | [6] 0.045 | [7] 0.145 | [8] 0.0254

O=S(=O)(c1cccc2cnccc12)N1CCCNCC1
0.333: [1]
active: [3] -0.187 | [11] -0.284
0.279: [9]
inactive: [10] -0.0219 | [2] -0.0194 | [4] 0.0781 | [12] 0.0444

O=S(=O)(c1cccc2c(Cl)cccc12)N1CCCNCC1
active: [3] -0.211 | [11] -0.331
inactive: [9] 0.198 | [10] -0.106 | [1] 0.179 | [2] -0.113 | [5] 0.275 | [6] 0.144 | [4] -0.13 | [7] 0.128 | [8] 0.122 | [12] -0.103

CC(C)CCC[C@@H](C)[C@H]1CC[C@H]2[C@@H]3CC[C@H]4C[C@H](O)CC[C@]4(C)[C@H]3CC[C@]12C
inactive: [1] 0.14 | [2] 0.0986 | [3] 0.118 | [4] 0.0759

O=C(O)/C=C1/CCCc2ccccc2C1O (centres undefined)
inactive: [1] 0.0671 | [2] 0.163 | [5] 0.165 | [6] 0.0537 | [3] 0.139 | [4] 0.187 | [7] 0.071 | [8] 0.0654

CC(=O)O[C@@H]1CC2C(C)(C)[C@H](O)C=C[C@]2(C)C2CC[C@@]3(C)[C@H](c4ccoc4)OC(=O)C4OC43[C@@]21C (some centres undefined)
inactive: [1] 0.000168 | [2] 0.0262 | [3] 0.0677 | [4] 0.0357

Cc1c(C(=O)O)c(O)cc2c1C(=O)c1c(O)c([C@@H]3O[C@H](CO)[C@@H](O)[C@H](O)[C@H]3O)c(O)c(O)c1C2=O
inactive: [1] 0.057 | [2] 0.112 | [3] 0.0928 | [4] 0.184

Cc1ccc2nc(NC3=NC(CC(=O)O)C(=O)N3)nc(C)c2c1 (centres undefined)
inactive: [1] 0.016 | [2] -0.0194 | [3] 0.0679 | [4] -0.193

CCOc1cccc(=O)c2c(C)[nH]c(C)c12
inactive: [1] 0.0528 | [2] 0.134 | [3] 0.0744 | [4] 0.088

CC1=C2C(O)C(=O)OC3CC4C(C)(C)C(=O)CCC4(C)C(CC1)C23C (centres undefined)
inactive: [1] 0.149 | [2] 0.0333 | [3] 0.0817 | [4] 0.166

CO/N=C(\C(=O)N[C@@H]1C(=O)N2C(C(=O)O)=C(CSc3nc(=O)c(=O)[nH]n3C)CS[C@H]12)c1csc(N)n1
inactive: [1] 0.112 | [2] 0.0388 | [5] 0.21 | [6] 0.115 | [3] 0.082 | [4] 0.12 | [7] 0.149 | [8] 0.12

CC(=O)Oc1c(Cl)c(C)c2c(c1Cl)OC(=O)c1c(C)c(Cl)c(OC(C)=O)c(Cl)c1O2
inactive: [1] 0.0776 | [2] 0.0649 | [3] 0.0636 | [4] -0.0345

COc1c(-c2coc3cc4c(cc3c2=O)CC(O)C(C)(C)O4)ccc2c1C=CC(C)(C)O2 (centres undefined)
inactive: [1] 0.0473 | [2] 0.0244 | [3] 3e-05 | [4] 0.094

COc1cc2c(cc1-c1coc3c4c(ccc3c1=O)OC(C)(C)C=C4)OCO2
inactive: [1] 0.0979 | [2] 0.0365 | [3] 0.112 | [4] 0.0354

CC(C)=CCc1c2c(c3occ(-c4ccc(O)c(O)c4)c(=O)c3c1O)C=CC(C)(C)O2
inactive: [1] 0.131 | [2] 0.0868 | [3] 0.0962 | [4] 0.19

CC1(C)C=Cc2c(cc3occ(-c4ccc5c(c4)OCO5)c(=O)c3c2O)O1
active: [1] -0.098
inactive: [2] 0.0822 | [3] 0.0137 | [4] 0.0314

COc1c2c(cc3occ(-c4ccc5c(c4)OCO5)c(=O)c13)OC(C)(C)C=C2
active: [1] -0.144
inactive: [2] 0.05 | [3] 0.0889 | [4] 0.0736

O=c1c(-c2ccc3c(c2)OCO3)coc2cc(O)ccc12
inactive: [1] 0.113 | [2] 0.0865 | [3] 0.149 | [4] -2.91
